Experimental data taken from the supplement of paper PMC6555819.

tested on: LXRb:RXRa (NR concentration 270 nM, RXRa partner concentration 90 nM); experiment: PBM binding z-score (relative to random genomic background probes); higher = stronger binding; sequences stand for … in GC…GCGATTGACAGCGTAGAATGAAGG
Outline: (§1)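 Regression normalization was applied to scanned fluorescence from custom Agilent 4×180K protein-binding microarrays. Before scanning, arrays were incubated 1 h with ligand-free nuclear receptor dimers, and binding was detected with antibodies against each partner (one per run). Binding z-scores use the random background probes as reference.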

Point of comparison: TCGAATAGGTTAGTCGGGGCATTCAGCCAACATA, PBM binding z-score 1.02. Against it:
- CCAGACAGGTGAGAAGGGAACTCAGCCTCGATTA — lower, -0.208
- ACTCGGAGGACAAAGGTCTGAGCTACGCCAGTGA — lower, -0.796
- ACCTCTAGGTAACCAAGTTCAGTGAATGCCGAAC — lower, 0.37
- AATACAGGGTCATCGTAGGCCGGAGTACGCACAG — higher, 4.53
- CCACCAAGGTGAACAAGGTCGTTGATTACTATTC — higher, 2.04
- CCGAGTAGGTTATGGCGCATTCAGGCAACGGTGA — lower, 0.076
- ACTTACGGGTCAACGAGGGTATAGCACGCGTATA — higher, 3.79
- CGTCCAAGGTCAGAGAGGTCAGTCAATGCCGAGT — higher, 4.65
- CAAACTAGGTCAAGAGGTTAAAGTCCGCTTCCCG — higher, 3.13
- TCTAGCAGGCCAGAGAGTCACTCAAGAGGTACGG — lower, -0.374
- TCTTTTAGATCAAAGGTTAAGAAAGCCGAAGCCT — higher, 2.19
- CAAACTTGGTCAAGGTCAAAGTCGGTTTGTGCCA — higher, 3.8
- GCGACTGTGGCATCAGCAGGTTACCATAACTTAA — lower, -0.0453
- ATCGAAAGGTCGAGGAGAGTATAGAGAAAGGGAA — higher, 2.47
- CATACAGGGTCAGCTAGGCCACAGTAGGGACGGC — higher, 2.31
- TCATATAGGAAAATGCTAGGTGAAAGTCCGATCT — lower, 0.489
- CCTCGGAGGACAGAACGTCAGAGCTGTCCGCTTT — lower, -1.16
- CCGACTGGGGCATAAGGTTACCATGAGCCAGCCC — lower, 0.153
- TCTTGTAGATCAAGCAGGTTTAGAAAGCCTGAGT — lower, -0.134
- GGAACGAGGGCAAGTTGATGGCAGAGTTTGATGG — lower, -0.0137
- CCTCGGAGGACAACAGGTGGTCAGAGCTGCCAGA — lower, -0.782
- TCGAGTAGGTTCCCAATGGGGCATTCAGCTTTCT — lower, -0.1
- TCGAGTAGGTTACCAATGGGGTATTCAGCTTTCT — lower, 0.847
- CAAACTAGTTCAAGGTCAAAGTCGGTTTGTGCCA — higher, 4.81
- CGAACTAGGTCATCCAGGACAGCGAATACATTGA — higher, 2.07
- ATACCAAAGTGATCGTGAGGTCGTTGATACTAAC — lower, 0.923
- ACCTCTAGGTAAGACTCAGTTCAGTGAAGAACGC — lower, -0.301
- TCATATAGGTAAAATGTGAAAGTCGGTGTGGTAA — lower, 0.595
- CCGACTGGGGCAGAAAGGTTACCATCCCATCCGG — lower, 0.878
- TGGAGTAGGTTAGGGGCATTCAGAATGGCGTCGA — higher, 1.91
- CCTACTGGGCCAAAGTCATTGATCAGTCAAAGCA — lower, -0.243
- ATTCGGAGGACAAAGGTCAGAGCTACGCCAGTGA — higher, 3.52
- ATACCAAGGTGATCGTGAGGTCGTTGAGACTAAC — lower, 0.968
- GCTAGCAGGCCAGTTGGGTCACTCAATGACGGGC — lower, -0.381
- CCTACTGGGCCCAAAAGGTCATTGATGCCGATAA — higher, 4.62
- AGAACGAGGGCACGATGAGTTGATAGCAGAGTAG — lower, 0.286
- TCATATAAGTAATACAGGTGAAAGTCGGCATCTA — higher, 1.15
- ATCGAAATGTCGACGAGGTGAGTATACACCGTTT — lower, -0.0135
- TCTCGGAGGACACGAAAGGTCAGAGCTCGACATC — higher, 2.84

tested on: LXRb homodimer (NR concentration 270 nM); experiment: as above
Outline: as §1

Point of comparison: TCGAGTAGGTTCCCAATGGGGCATTCAGCTTTCT, PBM binding z-score -1.76. Against it:
- CCAGACAGGTGAGAAGGGAACTCAGCCTCGATTA — higher, -0.526
- ACTCGGAGGACAAAGGTCTGAGCTACGCCAGTGA — higher, -0.665
- ACCTCTAGGTAACCAAGTTCAGTGAATGCCGAAC — higher, -0.0596
- AATACAGGGTCATCGTAGGCCGGAGTACGCACAG — higher, 1.37
- CCACCAAGGTGAACAAGGTCGTTGATTACTATTC — higher, -0.359
- CCGAGTAGGTTATGGCGCATTCAGGCAACGGTGA — higher, -0.283
- ACTTACGGGTCAACGAGGGTATAGCACGCGTATA — higher, 0.591
- CGTCCAAGGTCAGAGAGGTCAGTCAATGCCGAGT — higher, 0.441
- CAAACTAGGTCAAGAGGTTAAAGTCCGCTTCCCG — higher, 0.567
- TCTAGCAGGCCAGAGAGTCACTCAAGAGGTACGG — higher, -1.55
- TCTTTTAGATCAAAGGTTAAGAAAGCCGAAGCCT — higher, 0.802
- CAAACTTGGTCAAGGTCAAAGTCGGTTTGTGCCA — higher, 0.689
- GCGACTGTGGCATCAGCAGGTTACCATAACTTAA — higher, -0.969
- ATCGAAAGGTCGAGGAGAGTATAGAGAAAGGGAA — higher, 0.669
- CATACAGGGTCAGCTAGGCCACAGTAGGGACGGC — higher, 0.444
- TCATATAGGAAAATGCTAGGTGAAAGTCCGATCT — higher, -0.0669
- CCTCGGAGGACAGAACGTCAGAGCTGTCCGCTTT — higher, -1.1
- CCGACTGGGGCATAAGGTTACCATGAGCCAGCCC — higher, -1.3
- TCTTGTAGATCAAGCAGGTTTAGAAAGCCTGAGT — higher, -0.464
- GGAACGAGGGCAAGTTGATGGCAGAGTTTGATGG — higher, -0.434
- CCTCGGAGGACAACAGGTGGTCAGAGCTGCCAGA — higher, -1.09
- TCGAATAGGTTAGTCGGGGCATTCAGCCAACATA — higher, -0.284
- TCGAGTAGGTTACCAATGGGGTATTCAGCTTTCT — higher, -0.514
- CAAACTAGTTCAAGGTCAAAGTCGGTTTGTGCCA — higher, 1.76
- CGAACTAGGTCATCCAGGACAGCGAATACATTGA — higher, -0.199
- ATACCAAAGTGATCGTGAGGTCGTTGATACTAAC — higher, -0.182
- ACCTCTAGGTAAGACTCAGTTCAGTGAAGAACGC — higher, 0.0183
- TCATATAGGTAAAATGTGAAAGTCGGTGTGGTAA — higher, 0.134
- CCGACTGGGGCAGAAAGGTTACCATCCCATCCGG — higher, -0.971
- TGGAGTAGGTTAGGGGCATTCAGAATGGCGTCGA — higher, 1.89
- CCTACTGGGCCAAAGTCATTGATCAGTCAAAGCA — higher, -1.2
- ATTCGGAGGACAAAGGTCAGAGCTACGCCAGTGA — higher, 0.763
- ATACCAAGGTGATCGTGAGGTCGTTGAGACTAAC — higher, 0.251
- GCTAGCAGGCCAGTTGGGTCACTCAATGACGGGC — higher, -1.51
- CCTACTGGGCCCAAAAGGTCATTGATGCCGATAA — higher, 0.521
- AGAACGAGGGCACGATGAGTTGATAGCAGAGTAG — higher, -0.796
- TCATATAAGTAATACAGGTGAAAGTCGGCATCTA — higher, 0.275
- ATCGAAATGTCGACGAGGTGAGTATACACCGTTT — higher, -0.0075
- TCTCGGAGGACACGAAAGGTCAGAGCTCGACATC — higher, -0.0794
